# Laboratory results taken from PubChem BioAssay AID2283131 (EPA ToxCast).
# Results filed as inconclusive are left out. Activity calls are given as the source filed them. How the source made its calls: active means hit-call score of the fitted dose curve at least 0.9, where 1 is the maximum; inconclusive means response in the unintended direction; inactive means score below 0.9.
# Target: human Bruton's Tyrosine Kinase (BTK), BTK (gene 695) (UniProt Q06187)
# Test: NVS_ENZ_hBTK: NovaScreen (NVS) Enzymatic Assay for human Bruton's Tyrosine Kinase (BTK)
# Method: NVS_ENZ_hBTK is a biochemical, single-readout assay that uses extracted gene-proteins in a cell-free assay. Measurements were taken 1 hour after chemical dosing in a 96-well plate.NVS_ENZ_hBTK is one of one assay component(s) measured or calculated from the NVS_ENZ_hBTK assay. It is designed to make measurements of enzyme activity, a form of enzyme reporter, as detected with fluorescence intensity signals by Fluorescence and electrophoretic mobility shift technology.Data from the assay component NVS_ENZ_hBTK was analyzed into 1 assay endpoint. This assay endpoint, NVS_ENZ_hBTK, was analyzed in the positive analysis fitting direction relative to DMSO as the negative control and baseline of activity. Using a type of enzyme reporter, loss-of-signal activity can be used to understand changes in the enzymatic activity as they relate to the gene BTK. Furthermore, this assay endpoint can be referred to as a primary readout, because this assay has produced multiple assay endpoints where this one serves a enzymatic activity function. To generalize the intended target to other relatable targets, this assay endpoint is annotated to the kinase intended target family, where the subfamily is non-receptor tyrosine kinase. […]
# Sequence of human Bruton's Tyrosine Kinase (BTK), BTK (gene 695) (Q06187 whole entry, looked up): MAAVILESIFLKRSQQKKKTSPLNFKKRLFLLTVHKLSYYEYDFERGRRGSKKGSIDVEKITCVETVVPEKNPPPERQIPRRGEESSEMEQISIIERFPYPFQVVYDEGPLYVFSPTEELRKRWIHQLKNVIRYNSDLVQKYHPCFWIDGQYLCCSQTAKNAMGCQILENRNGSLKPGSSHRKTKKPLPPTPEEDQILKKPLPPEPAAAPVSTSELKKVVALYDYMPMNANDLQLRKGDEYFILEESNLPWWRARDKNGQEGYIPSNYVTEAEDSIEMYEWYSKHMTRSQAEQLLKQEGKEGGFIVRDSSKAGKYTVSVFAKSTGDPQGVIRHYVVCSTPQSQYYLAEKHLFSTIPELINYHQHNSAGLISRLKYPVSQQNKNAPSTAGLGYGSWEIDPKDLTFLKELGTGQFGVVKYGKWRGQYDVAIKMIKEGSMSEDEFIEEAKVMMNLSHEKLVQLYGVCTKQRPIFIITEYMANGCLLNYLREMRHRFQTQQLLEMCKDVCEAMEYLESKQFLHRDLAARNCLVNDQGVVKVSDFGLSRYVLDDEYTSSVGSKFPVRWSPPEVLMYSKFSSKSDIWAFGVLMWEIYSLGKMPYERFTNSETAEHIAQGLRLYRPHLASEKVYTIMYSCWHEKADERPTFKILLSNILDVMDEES
SMILES,outcome,AC50
COCCO,inactive,
S=C([S-])NCCNC(=S)[S-].[Mn+2],,45.5 µM (active)
